Screening data deposited in PubChem by National Center for Advancing Translational Sciences (NCATS).
SARS PLP yeast: SARS-CoV PLP inhibition in yeast | S. cerevisiae expressing SARS-CoV PLpro, growth rescue | Potency, µM (highest dose often 32.9 µM), inactives show at the highest dose activity, positive = growth rescue, usual class: activators | actives 0.19% (n = 330,000); calls by dose curve; also: potency is read from the fitted curve at half-maximal effect; 0% is about no effect; nearly all actives have a fitted effect of over 55% in size
FMDV inh: antivirals against foot and mouth disease virus; AID 1159524; FMDV antiviral cell-based qHTS; Potency, µM (top dose mostly 57.9 µM), inactives show top-dose activity change, negative = inhibition, most hits filed as inhibitors; actives 1.2% (n = 410,000); calls by dose curve; tested in HEK293T cells; also: read-out not given here; potency is read from the fitted curve at half-maximal effect; % is scaled to controls: 0 for no effect and ±100 for the full control effect; nearly all actives have a fitted effect of over 45% in size
HCV inhibitor: blocks hepatitis C virus | Huh7.5.1 HCVcc-Cre infection, luciferase reporter, 44 h | Potency, µM (highest dose often 41.8 µM), without a hit: at the top dose activity change, negative = inhibition, usual class: inhibitors | actives 3.4% (n = 340,000) | AID 651820; active = well fitted inhibition curve with a large enough effect; inconclusive = small, poorly fitted or top-dose-only effect, or another doubt; inactive = no such curve, though single readings can be large or run the other way; also: potency is read from the fitted curve at half-maximal effect; % is scaled to controls: 0 for no effect and ±100 for the full control effect
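Antiviral activity was scored by luciferase reporter output from cells infected with HCVcc-Cre (~0.5 moi) in presence of compound, 44 h infection period, cells seeded 1,000/well 4 h prior.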
Marburg entry inh: blocks Marburg virus binding to or entry into cells; Potency, µM (top dose mostly 37.8 µM), for inactives: at the top dose activity change, negative = inhibition, usual class: inhibitors; Marburg virus pseudotyped entry inhibition, cell reporter; actives 1.8% (n = 300,000); calls by dose curve; tested in HEK293 cells; also: potency is read from the fitted curve at half-maximal effect; % is scaled to controls: 0 for no effect and ±100 for the full control effect
HCMV inh: blocks human cytomegalovirus replication. actives 4.5% (n = 410,000). activity change, negative = inhibition, % at 57.5 µM. HFF cells, HCMV-luciferase reporter, 72 h; hits give low values; in the data active = activity change below about -60%; inconclusive = no clear call, values can overlap the other calls; inactive = above about -39%; also: % is scaled to controls: 0 for no effect and ±100 for the full control effect
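Screen run at 2 compound doses on HFFs infected with reporter HCMV, MOI 1 PFU/cell. Luciferase activity from cell lysates at 72 h post infection gave inhibition relative to buffer-only and Salinomycin wells.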
Lassa entry inh: inhibitors of Lassa virus binding or cell entry | actives 1.2% (n = 300,000) | Potency, µM (highest dose often 37.9 µM), without a hit: at the top dose activity change, negative = inhibition, hits mostly inhibitors | AID 540256 | Lassa virus pseudotype entry inhibition, cell reporter; calls by dose curve; tested in HEK293 cells; also: potency is read from the fitted curve at half-maximal effect; % is scaled to controls: 0 for no effect and ±100 for the full control effect; nearly all actives have a fitted effect of over 50% in size
The depositor's hits bear a star; ? = inconclusive; . = no result given; [ ] = remark or other dose. This is a sample that favours compounds with a hit; in the whole collection about 8% have one here.

SMILES	SARS PLP yeast	FMDV inh	HCV inhibitor	Marburg entry inh	HCMV inh	Lassa entry inh
Cc1ccc(C(NC(=O)N2CCOCC2)=C(Cl)Cl)cc1F	0%	.	10µM*	?	-69*	-48%
Cc1ccn2cc(-c3cc4ccccc4oc3=O)nc2c1	-1%	-42%	-25%	?	-39	1.6µM*
COc1ccc(NC(=O)Cn2nnc(-c3ccccc3NC(=O)c3ccco3)n2)cc1	2%	-43%	?	11µM*	-23	?
Cc1ccc(NC(=O)NCC2CCN(Cc3cccc(Cl)c3)CC2)c(Cl)c1	0%	-18%	13µM*	.	-66*	.
Nc1cc(Cl)cc2c1-c1ccc(Cl)cc1C2O (stereo not given)	.	47%	?	10%[46.1 µM]	?	-12%[46.1 µM]
COC(=O)N1CCCc2cc(S(=O)(=O)NCc3ccccc3)ccc21	.	65%	.	4%[46.1 µM]	8	-23%[46.1 µM]
COc1cccc(Nc2cc3c(cn2)cc(-c2cccc(C(F)(F)F)c2)n3C)c1	.	.	.	.	-80*	.
ON=C1c2ccccc2-c2cc(Br)ccc21	.	0%	?	16%	-64*	1%
Cc1ccc(-c2nn3c(=O)cc(CN4CCN(C(=O)Nc5cc(Cl)ccc5C)CC4)nc3s2)cc1	.	1%	.	.	1	8%[46.1 µM]
COc1ccc(N2CCN(C(CNC(=O)c3cccc(OC)c3)c3cccnc3)CC2)cc1 (stereo not given)	.	-24%	.	.	-9	-11%[46.1 µM]
CN(C)S(=O)(=O)N1CCN(C(=O)N2CCCCC2)CC1	6%	.	-2%	-2%	39	12%
CC(=O)N1CCN(Cc2nc3cc(NC(=O)Cn4nc(C)c5ccccc5c4=O)ccc3n2C)CC1	-6%	-3%	20%	16%	-1	5%
CCn1c(=O)c2cc(C(=O)N(CC(C)C)CC(C)C)sc2c2ccccc21	.	0%	.	?	-8	15%[46.1 µM]
CCOC(=O)N1CCC(NC(=O)c2ccc(N3CCC4(CC3)OCCO4)c([N+](=O)[O-])c2)CC1	3%	25µM*	-4%	?	-28	?
C[C@]12CCCC3=CC(=O)C=CC31OCC2 (stereo not given in full)	.	.	.	.	0	.
CCCCC(=O)c1c(O)c2ccccc2oc1=O	-32%	11%	-4%	0%	0	4%
Cc1[nH]nc(-c2ccc(O)c(C)c2O)c1Oc1ccccc1	-16%	-21%	?	27%	-38	13%
O=C(NCCn1cc(SCc2ccc(F)cc2)c2ccccc21)c1cccs1	.	?	.	-17%[46.1 µM]	-35	-25%[46.1 µM]
CC(=O)OC[C@H]1O[C@H](CC=NOC[C@@H](C)[C@H](OCc2ccccc2)C(C)C)C=C[C@@H]1OC(C)=O	.	.	.	-10%[14.2 µM]	.	.
COc1cccc(NC(=O)/C=C/c2ccc([N+](=O)[O-])cc2)c1	-3%	25%	?	?	127	-23%
Cc1c(C(=O)Nc2cc(F)cc(F)c2)cnn1-c1ccccc1	1%	44%	11µM*	.	43	.
CC(=O)/C(C#N)=C1\NC(=O)C(Cc2cc(Cl)ccc2Cl)S1 (stereo not given)	-2%	9%	-8%	.	-89*	.
COc1cc(CC(=O)Nc2nc(-c3ccccc3)c(C(C)=O)s2)cc(OC)c1OC	3%	-26%	13µM*	-13%	-21	?
CCC1(c2ccccc2)NC(=O)N(CC(=O)Nc2cc(S(=O)(=O)N3CCCCCC3)ccc2OC)C1=O (stereo not given)	1%	-30%	14µM*	?	-12	?
CSCCC(c1nnnn1-c1c(C)cccc1C)N1CCN(C/C=C/c2ccccc2)CC1 (stereo not given)	.	-16%	.	.	-18	.
SMILES	SARS PLP yeast	FMDV inh	HCV inhibitor	Marburg entry inh	HCMV inh	Lassa entry inh
O=C(O)CN1C(=O)/C(=C\c2ccccc2OCc2ccc(Cl)cc2Cl)SC1=S	0%	25µM*	30%	-15%[46.1 µM]	-32	9%[46.1 µM]
COc1ccc(Oc2nc(C(F)(F)F)nc3ccccc23)cc1	-23%	?	-9%	?	?	?
CC(=O)NCCc1ccc(S(=O)(=O)Nc2ccc(NC(=O)c3ccc(F)cc3)cc2)cc1	-3%	49%	10µM*	-1%	61	-13%
Cc1ccc(NC(=O)c2cc(S(=O)(=O)NC3CCCCC3)ccc2F)cc1Cl	.	15%	.	.	-25	10%[46.1 µM]
Cc1cc(C)nc(NS(=O)(=O)c2ccc(N)cc2)n1	1%	31%	-7%[8.37 µM]	13%	-66*	7%
CN=C(c1ccc(C)cc1)n1c(=S)nc(-c2ccc(C)cc2)n(C)c1=S	-2%	-6%	-9%	-14%[46.1 µM]	15	17%
O=[N+]([O-])c1cccc(-c2ccc(/C=N/NC(=S)NCc3ccco3)o2)c1	3%	-28%	?	?	-20	-27%
O=C(CN1CCN(Cc2ccc(Cl)cc2)C1=O)NCCCN1CCN(c2ccc(F)cc2)CC1	9%	?	10µM*	13µM*	-75*	-23%
Cc1cc2c(c(=O)n1Cc1ccccc1)[C@H]1O[C@](c3ccsc3)(Cc3ccccc31)O2	.	.	.	-12%[14.2 µM]	.	.
COC(=O)c1c(NC(=O)C2CCCCC2)sc2c1CCN(C(C)C)C2	0%	?	-11%	.	-24	.
CCN(c1ccccc1)c1nnc(NC(=O)Nc2cccc(Br)c2)s1	.	0%	.	-36%[46.1 µM]	-10	0%[46.1 µM]
COc1ccc(C)cc1Nc1nc(N)c2cc(OC)c(OC)cc2n1	-1%	-27%	?	?	-34	?
COc1cc(NC(=O)N2CCC(CN3CCOCC3)CC2)cc(OC)c1OC	.	-12%	.	.	21	-10%[46.1 µM]
CC(=O)Nc1ccc(S(=O)(=O)NCCC(=O)NCCc2ccc(F)cc2)cc1	-14%	3%	5%	7%	71	-6%
CS(=O)(=O)c1ccc(S(=O)CC(=O)OCc2ccccc2)c([N+](=O)[O-])c1 (stereo not given)	-3%	8.9µM*	?	?	-101*	?
Cc1ccc(C)c(SCC(=O)OC/C(O)=C(\C#N)c2nc3ccccc3[nH]2)c1	0%	-17%	24%	?	-102*	-26%[46.1 µM]
O=C(CC1CCCCC1)c1c(O)c2ccccc2oc1=O	-21%	8%	0%	6%	-68*	0%
COc1ccc(OC)c(CCNC(=O)CN2C(=O)COc3ccc(S(=O)(=O)N4CCC(C)CC4)cc32)c1	.	-2%	.	-10%[46.1 µM]	-26	-13%[46.1 µM]
CCOc1ccccc1CNC(=O)c1cn(-c2ccc(OC)cc2)c(=O)c2ccccc12	.	-10%	.	.	?	?
O=C(/C(=N\Nc1ccc([N+](=O)[O-])cc1)Sc1nnnn1-c1ccccc1)c1ccccc1	0%	?	41%	0.89µM*	-18	12%
FC(F)(F)c1cnc(N2CCCN(C(=S)Nc3ccccc3)CC2)c(Cl)c1	-2%	?	?	?	-85*	?
O=C(c1ccc(S(=O)(=O)Nc2ccc(F)cc2)cc1)N1CCN(C(=O)c2ccco2)CC1	15%	0%	-20%	?	-69*	-25%
COc1cccc(C(=O)n2nc(-c3ccco3)nc2NCc2cccs2)c1	.	30%	.	4%[46.1 µM]	23	-1%[46.1 µM]
Oc1ccc(/C=C/c2ccc3ccccc3n2)cc1	0%	-88%	?	.	-68*	.
